# Results published in PubChem BioAssay (EPA / NIEHS).
# Where “and” joins values, the source holds several entries; their conditions need not be identical. Identical values can stand only once. Records with an inconclusive call do not appear. A structure can be active in one record and inactive in another. Calls of active or inactive are those of the source. Rule for the calls: active = hit-call score of the fitted dose curve at least 0.9, where 1 is the maximum; inconclusive = response in the unintended direction; inactive = score below 0.9.
# Tests used:
# [1] = LTEA_HepaRG_LDH_cytotoxicity: Cytotoxicity Assessment in the Life Technologies and Expression Analysis (LTEA) Assay (AID 2283563)
# Outline: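 Human HepaRG hepatic cells are treated with test chemicals for 48 h at up to 100 uM in 0.5% DMSO. Cytotoxicity is scored from medium LDH against the vehicle control.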
# [2] = molecular target: Cellular tumor antigen p53 (Homo sapiens) (UniProt P04637); assay: TOX21_p53_BLA_p2_ratio: Tox21 HCT-116 p53 Agonism Beta-lactamase Assay, Ratio, Phase 2 (AID 2283592)
# Sequence of Cellular tumor antigen p53 (Homo sapiens) (P04637 whole entry, looked up): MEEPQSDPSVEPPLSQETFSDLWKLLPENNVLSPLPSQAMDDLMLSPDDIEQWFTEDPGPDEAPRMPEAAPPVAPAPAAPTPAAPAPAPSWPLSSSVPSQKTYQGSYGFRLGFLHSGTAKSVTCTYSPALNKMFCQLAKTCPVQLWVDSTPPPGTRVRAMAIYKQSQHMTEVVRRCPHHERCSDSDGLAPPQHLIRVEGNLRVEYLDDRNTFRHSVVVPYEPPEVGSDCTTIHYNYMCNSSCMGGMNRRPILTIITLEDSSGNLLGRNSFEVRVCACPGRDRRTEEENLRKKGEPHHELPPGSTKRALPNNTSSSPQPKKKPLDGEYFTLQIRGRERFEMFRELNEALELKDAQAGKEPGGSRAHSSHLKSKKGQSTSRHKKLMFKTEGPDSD
# Outline: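 Cleaved-to-uncleaved substrate ratio (460 vs 530 nm) measured in HCT116 cells with an inducible beta-lactamase reporter linked to p53 activity. Compounds incubated 16 h at 37C before 2 h room-temperature CCF4-AM loading.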
# [3] = TOX21_p53_BLA_p3_viability: Viability Assessment in the Tox21 HCT-116 p53 Agonism Beta-lactamase Assay, Phase 3 (AID 2283593);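 note: cells exposed to compound for 16 h before reading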
# Outline: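 HCT116 cells, 4000/well, dosed 5 h after plating by pin transfer (217-fold dilution from DMSO stock) and incubated 16 h at 37C, 5% CO2. Viability read as ATP luminescence with CellTiter-Glo after 30 min at room temperature.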
# [4] = molecular target: Cellular tumor antigen p53 (Homo sapiens) (UniProt P04637); assay: TOX21_p53_BLA_p3_ratio: Tox21 HCT-116 p53 Agonism Beta-lactamase Assay, Ratio, Phase 3 (AID 2283596)
# Outline: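 Cells were seeded at 4000/well, rested 5 h at 37C, then dosed with DMSO compound solutions (217-fold dilution) for 16 h. CCF4-AM substrate was loaded for 2 h at room temperature, and the 460/530 nm emission ratio was fitted for gain of signal versus DMSO.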
# [5] = TOX21_p53_BLA_p4_viability: Viability Assessment in the Tox21 HCT-116 p53 Agonism Beta-lactamase Assay, Phase 4 (AID 2283597);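 note: hits lower the luminescence signal meaning cytotoxicity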
# Outline: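 Viability is taken as cellular ATP: after 16 h compound exposure of HCT116 cells and a 2 h room-temperature CCF4-AM substrate step, CellTiter-Glo reagent is added and luminescence is measured 30 min later.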
# [6] = molecular target: Cellular tumor antigen p53 (Homo sapiens) (UniProt P04637); assay: TOX21_p53_BLA_p5_ratio: Tox21 HCT-116 p53 Agonism Beta-lactamase Assay, Ratio, Phase 5 (AID 2283599)
# Outline: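 HCT-116 p53-bla cells (4000/well) plated 5 h, dosed with compound (217-fold DMSO dilution) for 16 h at 37 C; CCF4-AM substrate 2 h at room temperature. Activity is the 460/530 nm emission ratio (405 nm excitation), fitted in gain-of-signal direction versus DMSO.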
# [7] = TOX21_p53_BLA_p5_viability: Viability Assessment in the Tox21 HCT-116 p53 Agonism Beta-lactamase Assay, Phase 5 (AID 2283600)
# Outline: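 Viability is taken from cellular ATP content, measured by luciferase luminescence in the same wells after the beta-lactamase ratio read. Cells are seeded at 4000 per well and exposed to DMSO-dissolved compounds, diluted 217-fold, for 16 h.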
# [8] = molecular target: Cellular tumor antigen p53 (Homo sapiens) (UniProt P04637); assay: TOX21_p53_BLA_p4_ratio: Tox21 HCT-116 p53 Agonism Beta-lactamase Assay, Ratio, Phase 4 (AID 2283601)
# Outline: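 HCT-116 p53 beta-lactamase reporter cells (4000/well) preincubated 5 h, then compound (217-fold dilution of DMSO stock) for 16 h at 37C. CCF4-AM substrate added 2 h at room temperature; 460/530 nm emission ratio fitted upward versus DMSO.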
# [9] = ATG_XTT_Cytotoxicity: Cytotoxicity Assessment in the Attagene TRANS-FACTORIAL HepG2 Assay (AID 2283584);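 for AC50: XTT signal for cell number as viability in transfected HepG2 cells; cells exposed to compound for 24 h before reading; active means loss of viability signal versus DMSO baseline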
# Outline: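 Transfect HepG2 with GAL4-UAS reporter units, dose compound, incubate 24 h, then measure viable cell number by XTT. Fit concentration response against DMSO baseline.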
# [10] = TOX21_p53_BLA_p2_viability: Viability Assessment in the Tox21 HCT-116 p53 Agonism Beta-lactamase Assay, Phase 2 (AID 2283591);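 note: compound exposure lasted 16 h at 37 °C; actives lower the ATP signal meaning cytotoxicity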
# Outline: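 HCT116 p53-bla cells, 4000/well, dosed after 5 h plating (217-fold dilution of DMSO stocks) and incubated 16 h at 37C. Viability taken as cellular ATP by CellTiter-Glo luminescence after 30 min RT; signal loss marks cytotoxicity.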
structure (smiles),measurement,setting,value
O=C(O)c1ccc([N+](=O)[O-])cc1,outcome,[1],inactive
same,outcome,[2],inactive
same,outcome,[3],inactive
same,outcome,[4],inactive
same,outcome,[5],inactive
same,outcome,[6],inactive
same,outcome,[7],inactive
same,outcome,[8],inactive
COc1ccnc(CS(=O)c2nc3cc(OC(F)F)ccc3[nH]2)c1OC (centres undefined),outcome,[9],inactive
O=C1c2ccccc2C(=O)N1SC1CCCCC1,outcome,[9],inactive
same,AC50,[10],61.2 µM (active)
same,outcome,[10],inactive
same,AC50,[2],81.1 µM (active)
same,outcome,[2],inactive
same,AC50,[3],47.6 µM (active) and 86.6 µM (active)
same,AC50,[5],49.3 µM (active)
same,outcome,[5],inactive
same,AC50,[6],44.8 µM (active)
same,outcome,[6],inactive
same,outcome,[7],inactive
same,AC50,[8],76 µM (active)
same,outcome,[8],inactive
Cc1ccc(O)c(C(C)(C)C)c1,outcome,[9],inactive
same,AC50,[10],44.8 µM (active)
same,outcome,[10],inactive
same,AC50,[2],68.4 µM (active)
same,outcome,[2],inactive
same,AC50,[3],36.7 µM (active)
same,outcome,[3],inactive
same,AC50,[5],46.1 µM (active) and 52.5 µM (active)
same,AC50,[6],60.5 µM (active) and 67.9 µM (active)
same,AC50,[7],42.9 µM (active)
same,outcome,[7],inactive
same,AC50,[8],72.2 µM (active) and 68.5 µM (active)
CC(C)(C#N)c1cc(Cn2cncn2)cc(C(C)(C)C#N)c1,outcome,[9],inactive
same,outcome,[10],inactive
same,outcome,[2],inactive
same,outcome,[3],inactive
same,outcome,[4],inactive
same,outcome,[5],inactive
same,outcome,[6],inactive
same,outcome,[7],inactive
same,outcome,[8],inactive
c1ccc2c(c1)c1cccc3ccc4cccc2c4c31,outcome,[9],inactive
same,outcome,[10],inactive
same,AC50,[2],15 µM (active)
same,outcome,[2],inactive
same,outcome,[3],inactive
same,AC50,[4],60.5 µM (active)
same,outcome,[4],inactive
same,AC50,[6],40.6 µM (active)
same,outcome,[6],inactive
same,outcome,[7],inactive
same,outcome,[8],inactive
O=C(COc1ccc(Cl)cc1)N1CCN(Cc2ccc3c(c2)OCO3)CC1,outcome,[9],inactive
NCCCN1CCOCC1,outcome,[9],inactive
N#Cc1ccccc1,outcome,[9],inactive
same,outcome,[10],inactive
same,outcome,[2],inactive
same,outcome,[3],inactive
same,outcome,[4],inactive
same,outcome,[5],inactive
same,outcome,[6],inactive
same,outcome,[7],inactive
same,outcome,[8],inactive
CCC/C=C/C=O,outcome,[9],inactive
O=C1OC2(c3cc(Br)c(O)c(Br)c3Oc3c2cc(Br)c(O)c3Br)c2c(Cl)c(Cl)c(Cl)c(Cl)c21,outcome,[9],inactive
same,AC50,[10],46.2 µM (active) and 19.8 µM (active)
same,AC50,[2],16.8 µM (active)
same,outcome,[2],inactive
same,AC50,[3],48.3 µM (active) and 20.9 µM (active)
same,AC50,[4],50.7 µM (active)
same,outcome,[4],inactive
same,AC50,[5],50.2 µM (active) and 23.6 µM (active)
same,AC50,[6],50.2 µM (active)
same,outcome,[6],inactive
same,outcome,[7],inactive
same,AC50,[8],48.7 µM (active) and 26.5 µM (active)
CC[Si](OC(C)=O)(OC(C)=O)OC(C)=O,outcome,[9],inactive
same,outcome,[10],inactive
same,outcome,[2],inactive
same,outcome,[3],inactive
same,outcome,[4],inactive
same,outcome,[5],inactive
same,outcome,[6],inactive
same,outcome,[7],inactive
CCCC(C)C=O (centres undefined),outcome,[9],inactive
COc1cc2ncnc(Nc3cccc(Cl)c3)c2cc1OC,outcome,[9],inactive
CC1(C)OC[C@@H]2O[C@@]3(C(=O)O)OC(C)(C)O[C@H]3[C@@H]2O1,outcome,[9],inactive
O=C(O)c1cccc([N+](=O)[O-])c1,outcome,[9],inactive
same,outcome,[10],inactive
same,outcome,[2],inactive
same,outcome,[3],inactive
same,outcome,[4],inactive
same,outcome,[5],inactive
same,outcome,[6],inactive
same,outcome,[7],inactive
same,outcome,[8],inactive
N#Cc1nc(Cl)c(Cl)c(Cl)c1Cl,AC50,[9],56.8 µM (active)
O=C(Cl)c1cccc(C(=O)Cl)c1,outcome,[9],inactive
same,outcome,[10],inactive
same,AC50,[2],46.1 µM (active)
same,outcome,[2],inactive
same,outcome,[3],inactive
same,outcome,[4],inactive
same,outcome,[5],inactive
same,outcome,[6],inactive
same,outcome,[7],inactive
same,outcome,[8],inactive
CCCCCCC#CC(=O)OC,outcome,[9],inactive
Cc1ccc(C(=O)c2cc(O)c(O)c([N+](=O)[O-])c2)cc1,outcome,[9],inactive
same,AC50,[10],53.8 µM (active)
same,outcome,[10],inactive
same,AC50,[2],14.6 µM (active)
same,outcome,[2],inactive
same,AC50,[3],46.1 µM (active)
same,outcome,[3],inactive
same,AC50,[5],46.1 µM (active)
same,outcome,[5],inactive
same,AC50,[6],71.3 µM (active)
same,outcome,[6],inactive
same,outcome,[7],inactive
same,AC50,[8],49.6 µM (active)
same,outcome,[8],inactive
CN(C)c1ccc(O)c2c1C[C@H]1C[C@H]3[C@H](N(C)C)C(=O)C(C(N)=O)=C(O)[C@@]3(O)C(=O)C1=C2O,outcome,[9],inactive
Clc1cccc(Cl)n1,outcome,[9],inactive
CC(C)(CO)[N+](=O)[O-],outcome,[9],inactive
O=S(=O)(O)NC1CCCCC1,outcome,[9],inactive
C=C(C)C(=O)Nc1ccc(Cl)c(Cl)c1,outcome,[9],inactive
same,outcome,[10],inactive
same,AC50,[2],60.6 µM (active)
same,outcome,[2],inactive
same,outcome,[3],inactive
same,AC50,[4],56.1 µM (active)
same,outcome,[4],inactive
same,outcome,[5],inactive
same,AC50,[6],74.7 µM (active)
same,outcome,[6],inactive
same,outcome,[7],inactive
same,AC50,[8],68 µM (active)
same,outcome,[8],inactive
O=[N+]([O-])c1ccc(C=Cc2ccc([N+](=O)[O-])cc2S(=O)(=O)O)c(S(=O)(=O)O)c1,outcome,[9],inactive
O=C(O)CCCCCCCCCCC(=O)O,outcome,[9],inactive
CC(CN1c2ccccc2Sc2ccccc21)N(C)C (centres undefined),outcome,[9],inactive
same,AC50,[10],38.9 µM (active)
same,AC50,[2],43.6 µM (active)
same,outcome,[2],inactive
same,outcome,[4],inactive
same,AC50,[6],43.5 µM (active)
same,outcome,[6],inactive
same,AC50,[7],39.8 µM (active)
same,outcome,[8],inactive
CCCCCCCCCCCCOCCO,outcome,[9],inactive
CCn1c2ccccc2c2cc(N)ccc21,outcome,[9],inactive
same,outcome,[10],inactive
same,AC50,[2],65.1 µM (active) and 74.2 µM (active)
same,outcome,[2],inactive
same,outcome,[3],inactive
same,outcome,[5],inactive
same,outcome,[6],inactive
same,outcome,[7],inactive
same,AC50,[8],64 µM (active)
same,outcome,[8],inactive
COc1c(Cl)c(Cl)c(Cl)c(Cl)c1Cl,outcome,[9],inactive
CCN(CC)CCOC(=O)c1ccc(N)cc1,outcome,[9],inactive
same,outcome,[10],inactive
same,outcome,[2],inactive
same,outcome,[3],inactive
same,outcome,[4],inactive
same,outcome,[5],inactive
same,outcome,[6],inactive
same,outcome,[7],inactive
same,outcome,[8],inactive
CC(=O)/C=C/C1=C(C)CCCC1(C)C,outcome,[9],inactive
BrC1CCC(Br)C(Br)CCC(Br)C(Br)CCC1Br (centres undefined),outcome,[9],inactive
same,AC50,[10],18.1 µM (active) and 18.2 µM (active)
same,AC50,[2],53.1 µM (active) and 45.9 µM (active)
same,AC50,[3],15.1 µM (active)
same,outcome,[3],inactive
same,AC50,[5],40.1 µM (active) and 19.6 µM (active)
same,outcome,[6],inactive
same,outcome,[7],inactive
same,AC50,[8],63.7 µM (active) and 50.3 µM (active)
CCCCC[Si](OCC)(OCC)OCC,outcome,[9],inactive
O=C[C@H](O)[C@H](O)[C@H](O)CO,outcome,[9],inactive
NC(=O)NC1NC(=O)NC1=O (centres undefined),outcome,[9],inactive
same,outcome,[10],inactive
same,outcome,[2],inactive
same,outcome,[3],inactive
same,outcome,[4],inactive
same,outcome,[5],inactive
same,outcome,[6],inactive
same,outcome,[7],inactive
same,outcome,[8],inactive
